Among the test systems are T-47D breast; BT-549 breast; MDA-MB-435 melanoma; SW-620 colon; MCF7 breast; HCT-116 colon; HCC-2998 colon; KM12 colon.
Common to all, as to assay: NCI-60 one-dose screen, 48 h (100 = growth as untreated, 0 = no growth, -100 = all killed)
Common to all, as to conditions: 10 µM unless noted

Here are results for 16 compounds from PubChem BioAssay (NCI).

Each structure is given as a SMILES string. This is part of a sample that, as a whole, favours compounds with a hit. Of some 83,000 tested, about 20% had one in any assay.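 48-hour exposure, single concentration, 96-well plates; percent growth endpoint where 0 means no net growth. Active: below 10.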 Values without a mark were called inactive. Calls of active or inactive are those of the source.

Regarding `CCCCn1sc(=O)n(Cc2ccc(CNC(=O)OCc3ccc4c(Cl)cc(Cl)c(O)c4n3)cc2)c1=O`, the growth in the assay on T-47D breast was 62.8%; with BT-549 breast, 81.4%; in the assay with MDA-MB-435 melanoma, 69.6%; in the assay with SW-620 colon, 61%; in the assay on MCF7 breast, 63.5%; in the assay on HCT-116 colon, 46.3%. Moreover, the results for the growth with HCC-2998 colon and in the assay with KM12 colon were 98.7% and 65.1%, respectively.
For the compound `CCOC(=O)NN1CC(O)=C(c2nc(-c3ccc(Br)cc3)cs2)C1=N`, the growth in the assay on T-47D breast was 94.2%; in the assay with BT-549 breast, 116%; in the assay with MDA-MB-435 melanoma, 103%; with SW-620 colon it was 107%; in the assay with MCF7 breast, 103%; in the assay on HCT-116 colon it was 132%. Besides, the growth in the assay on HCC-2998 colon was 113%; with KM12 colon it was 118%.
In the case of `COc1cccc(/C=C/C(=O)c2cc3c(N)c(C(=O)Nc4ccccc4C)sc3nc2C)c1`, the growth in the assay with T-47D breast is 56.2%; in the assay with BT-549 breast, 37.8%; with MDA-MB-435 melanoma, -26.3% (active); in the assay with SW-620 colon, 1.68% (active); in the assay with MCF7 breast it was 7.39% (active); with HCT-116 colon, 41.8%. Further, the growth was 35.1% in the assay with HCC-2998 colon and 27.4% in the assay with KM12 colon.
With `CC(=O)Nc1c(Cl)cc(Cl)c2c1Cc1cc([N+](=O)[O-])ccc1-2`, the growth with T-47D breast is 70.6%; with BT-549 breast it was 92.7%; in the assay on MDA-MB-435 melanoma it was 85.9%; with SW-620 colon, 80.6%; in the assay with MCF7 breast, 76.8%; with HCT-116 colon it was 45.8%. Further, the results for the growth with HCC-2998 colon and with KM12 colon were 94.3% and 86.4%, respectively.
As for `c1ccc2cc(Cn3c[n+](Cc4ccc5ccccc5c4)c4ccccc43)ccc2c1`, the growth was -8.43% (active) in the assay on T-47D breast; -82.7% (active) in the assay on BT-549 breast; -52.6% (active) in the assay on MDA-MB-435 melanoma; -3% (active) with SW-620 colon; -30.2% (active) with MCF7 breast; -90.6% (active) in the assay with HCT-116 colon. Further, the growth is -53.3% (active) in the assay on HCC-2998 colon and -85.9% (active) in the assay on KM12 colon.
For `CN(C)Cc1ccc(C(=O)Nc2ccc3ncnc(Nc4ccc(Oc5cccc(F)c5)c(Cl)c4)c3c2)cc1`, the growth with T-47D breast is 10%; in the assay on BT-549 breast, 80.2%; in the assay with MDA-MB-435 melanoma it was -89.4% (active); with SW-620 colon, -73.1% (active); in the assay with MCF7 breast it was -62.1% (active); with HCT-116 colon, -39.7% (active). Further, the results for the growth in the assay on HCC-2998 colon and with KM12 colon were -65.3% (active) and -5.02% (active), respectively.
For `COc1ccc(NC(=O)c2ccc(C(=O)Nc3ccc(OC)cc3OC)cc2)c(OC)c1`, the growth was 71.9% in the assay on T-47D breast; 43.6% with BT-549 breast; 93.3% in the assay on MDA-MB-435 melanoma; 97.9% in the assay with SW-620 colon; 75.2% in the assay with MCF7 breast; 78.1% with HCT-116 colon. For the same compound, the growth is 72.2% in the assay with HCC-2998 colon and 103% with KM12 colon.
In the case of `C=C1C(=O)O[C@H]2[C@H]1CC/C(Cn1cc(-c3cc(C(F)(F)F)cc(C(F)(F)F)c3)nn1)=C\CC[C@@]1(C)O[C@@H]21`, the growth in the assay with T-47D breast was -60.6% (active); in the assay with BT-549 breast, -78% (active); in the assay on MDA-MB-435 melanoma, -81.7% (active); with SW-620 colon, -35.8% (active); in the assay with MCF7 breast, -67.6% (active); in the assay on HCT-116 colon, -87.2% (active). Moreover, the growth was -87.4% (active) in the assay with HCC-2998 colon and -77.1% (active) with KM12 colon.
Take `COc1ccc2cc(-c3cnc4nonc4n3)ccc2c1`: the growth in the assay with T-47D breast was 15.5%; in the assay on BT-549 breast it was 56.3%; in the assay on MDA-MB-435 melanoma, -14.9% (active); in the assay with SW-620 colon it was 26.9%; in the assay with MCF7 breast it was 15.7%; with HCT-116 colon, 18.3%. Also, the growth was 59.3% with HCC-2998 colon and 23.1% in the assay with KM12 colon.
For `Cn1cc(-c2nn3cc(-c4ccccc4)nc3s2)c2ccccc21`, the growth is 59.6% in the assay on T-47D breast; 78.1% in the assay on BT-549 breast; -1.83% (active) in the assay on MDA-MB-435 melanoma; 43.7% with SW-620 colon; 55.6% in the assay on MCF7 breast; 69.3% in the assay with HCT-116 colon. In addition, the growth in the assay on HCC-2998 colon is 86%; in the assay on KM12 colon, 41.6%.
Turning to `Cc1nc2sc(C(=O)Nc3cccc(Cl)c3)c(N)c2cc1C(O)c1ccccc1` (stereo not drawn), the growth is 50.6% in the assay on T-47D breast; 52.6% with BT-549 breast; 5.16% (active) in the assay with MDA-MB-435 melanoma; 33.1% with SW-620 colon; 21.9% with MCF7 breast; 13.9% in the assay with HCT-116 colon. For the same compound, the growth in the assay on HCC-2998 colon is 17.8%; in the assay on KM12 colon, 18.3%.
With `O=c1[nH]c(-c2ccc(Cl)cc2)cn1-c1ccc(-n2cc(-c3ccc(Cl)cc3)[nH]c2=O)cc1`, the growth with T-47D breast is 89.1%; in the assay on BT-549 breast, 110%; in the assay on MDA-MB-435 melanoma it was 98.8%; with SW-620 colon, 102%; in the assay on MCF7 breast, 99.8%; in the assay on HCT-116 colon, 101%. Moreover, the growth with HCC-2998 colon and with KM12 colon was 106% each time.
As to `CCOC(=O)Nc1nc2ccc(SCC(C)C)cc2s1`, the growth in the assay with T-47D breast is 24.3%; in the assay with BT-549 breast, 47.1%; in the assay on MDA-MB-435 melanoma, 104%; in the assay on SW-620 colon, 33.8%; in the assay on MCF7 breast, 20.6%; in the assay with HCT-116 colon it was 31.4%. The growth in the assay with HCC-2998 colon was 75%; with KM12 colon, 34.4%.
In the case of `O=[N+]([O-])/C(=C\c1ccco1)c1ccccc1Cl`, the growth in the assay on T-47D breast is 36.6%; in the assay on BT-549 breast, 9.05% (active); with MDA-MB-435 melanoma, 75.6%; in the assay with SW-620 colon, 84.1%; in the assay on MCF7 breast, 38.4%; in the assay on HCT-116 colon, 11.8%. For the same compound, the growth with HCC-2998 colon was 94.9%; in the assay with KM12 colon it was 89.5%.
Consider `COc1ccc(-c2ccc(=O)oc2C#Cc2cc(OC)c(OC)c(OC)c2)cc1O`, for which the growth in the assay on T-47D breast was 38.8%; in the assay with BT-549 breast, -16.9% (active); in the assay with MDA-MB-435 melanoma it was -78% (active); with SW-620 colon, -30.3% (active); in the assay with MCF7 breast, 3.79% (active); in the assay with HCT-116 colon, -30.4% (active). Moreover, the growth was 221% in the assay with HCC-2998 colon and 3.09% (active) with KM12 colon.
For the compound `O=C1/C(=C/c2ccc(C(F)(F)F)cc2)COc2ccc(O)cc21`, the growth in the assay on T-47D breast was 78%; in the assay on BT-549 breast, 72.8%; in the assay on MDA-MB-435 melanoma it was 87.7%; in the assay on SW-620 colon, 1.98% (active); with MCF7 breast, 6.03% (active); with HCT-116 colon, 33.2%. In addition, the growth was 94.1% in the assay on HCC-2998 colon and 52.2% in the assay on KM12 colon.
